Source: PubChem BioAssay AID588342 (National Center for Advancing Translational Sciences (NCATS), 2011)
Hit rate of the full screen: of about 360,000 compounds, about 25,000 (6.9%) were called active. Roughly 9% stayed inconclusive and do not appear here. The sample as a whole holds a higher share of actives than the screen did. A number with no mark means an inactive call. Calls come from the whole dose curve; as a rule, active = well fitted inhibition curve with a large enough effect; inconclusive = small, poorly fitted or top-dose-only effect; inactive = flat fitted curve, though single readings scatter.

Target: Luciferin 4-monooxygenase (Photinus pyralis) (UniProt P08659)
Sequence (P08659 whole entry, looked up): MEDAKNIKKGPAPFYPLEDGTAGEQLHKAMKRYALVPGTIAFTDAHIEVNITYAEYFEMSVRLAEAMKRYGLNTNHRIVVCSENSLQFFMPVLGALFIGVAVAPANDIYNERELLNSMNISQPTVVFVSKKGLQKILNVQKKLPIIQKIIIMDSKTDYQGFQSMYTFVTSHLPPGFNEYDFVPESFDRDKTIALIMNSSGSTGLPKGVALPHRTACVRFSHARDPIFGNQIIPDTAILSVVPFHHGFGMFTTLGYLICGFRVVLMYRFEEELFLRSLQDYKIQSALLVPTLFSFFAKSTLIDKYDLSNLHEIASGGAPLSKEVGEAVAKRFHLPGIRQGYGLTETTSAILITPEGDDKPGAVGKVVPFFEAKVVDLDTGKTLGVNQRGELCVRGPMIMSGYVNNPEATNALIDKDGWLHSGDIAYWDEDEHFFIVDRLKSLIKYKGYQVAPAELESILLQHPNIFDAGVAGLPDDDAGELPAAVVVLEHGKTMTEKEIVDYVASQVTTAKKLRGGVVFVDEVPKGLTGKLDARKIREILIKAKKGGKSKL
Experiment: qHTS profiling assay for firefly luciferase inhibitor/activator using purifed enzyme and Km concentrations of substrates (counterscreen for miR-21 project); note: nearly all actives have a fitted effect of over 55% in size;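 for activity change, negative = inhibition: plate controls were vehicle for no effect and reference inhibitor for full effect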
Conditions: purified FLuc, luminescence inhibition; series mostly up to 57.5 µM; activity change, negative = inhibition: at the top concentration
Outline: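 Purified P. pyralis luciferase (10nM final) with 10uM D-luciferin and 10uM ATP (Km levels) in 50mM Tris acetate pH 7.5, 10mM Mg acetate, 0.01% Tween-20, 0.05% BSA; qHTS 6-point titration, ~60 µM downward; luminescence read.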
Potency is the fitted concentration of half-maximal effect.

Structure (SMILES) | activity change, negative = inhibition | Potency
CS(=O)(=O)c1ccc(C(=O)OCC(=O)NNC(=O)COc2ccc(Cl)cc2)cc1 | 3.41% | 
O=C(O)c1ccc(N/N=C/c2ccc3ncccc3c2)cc1 |  | 0.675 µM (active)
Cc1ccc2c(Cl)c(C(=O)Nc3nn[nH]n3)sc2c1 |  | 16.9 µM (active)
COc1ccc(NC(=O)CCc2nnc3n(CC(C)C)c(=O)c4ccccc4n23)cc1OC | 1.45% | 
Cc1nn(C(C)C(=O)Nc2ccc(C(C)C)cc2)c(=O)c2c1sc1ccccc12 (stereo not given) | -10.5% | 
CNC(=O)c1nnc(Cc2ccc(Cl)cc2)o1 | 3.86% | 
Cc1[nH]n(C)c(=O)c1N=Nc1ccc(S(C)(=O)=O)cc1 | -0.788% | 
CCOc1ccc(CCNC(=O)c2c(C)oc3ncn(C)c(=O)c23)cc1 | -15.7% | 
Cc1cc(NC(=O)CN2CCCCC2C)nc2c1c(=O)oc1ccccc12 (stereo not given) | 1.83% | 
CC(=O)Nc1cccc(C(=O)OCN2C(=O)c3ccccc3C2=O)c1 | -1.02% | 
CC(=O)COc1ccc2c(-c3ccccc3)cc(=O)oc2c1 |  | 16.9 µM (active)
CC1CCN(C2=NC(=O)/C(=C/c3ccc(O)cc3)S2)CC1 |  | 10.7 µM (active)
CN(C(=O)c1ccc2c(c1)N(Cc1cccc(Cl)c1)C(=O)c1ccccc1S2=O)C1CCCCC1 (stereo not given) | -10.7% | 
CC(=O)NS(=O)(=O)c1ccc(NC(=O)C2C3C=CC(C3)C2C(=O)O)cc1 (stereo not given) | -1.33% | 
COc1ccccc1-c1nnc(NC(=O)c2cccc(N3C(=O)CCC3=O)c2)o1 |  | 19 µM (active)
O=C(Nc1ccncc1)c1ccc([N+](=O)[O-])cc1Cl | -8.87% | 
Cc1ccc2nc(C)cc(N/N=C/c3ccc(F)cc3)c2c1 | -1.41% | 
O=C(NNS(=O)(=O)c1ccc([N+](=O)[O-])cc1)C1CCCCC1 | 1.02% | 
CCCC12CN3CC(CCC)(CN(C1)C3c1c[nH]c3ccc(OC)cc13)C2=O (stereo not given) | -1.95% | 
CCCOC(=O)c1c(NC(=O)c2cc3nc(-c4ccc(OC)cc4)cc(C(F)(F)F)n3n2)sc2c1CCCC2 | -5.72% | 
COc1ccc(CNC(=O)CS(=O)Cc2nc(-c3cccc(C)c3)oc2C)cc1 (stereo not given) | -17.5% | 
Cc1cc(C)n(CCNS(=O)(=O)c2ccc(Cl)cc2)n1 | 2.54% | 
N#CCC(=O)Nc1ccc(C(=O)OCC(=O)Nc2sc3c(c2C#N)CCCC3)cc1 | -9.6% | 
CCn1cc(C(=O)N2CCN(c3cc(Cl)ccc3C)CC2)c(=O)c2cc(S(=O)(=O)N3CCCC3)ccc21 | -11.8% | 
CC(=O)NC12CC3CC(C1)CC(C(=O)N1CCN(S(=O)(=O)c4cccs4)CC1)(C3)C2 | 6.36% | 

Structure (SMILES) | activity change, negative = inhibition | Potency
CCN1C(=O)/C(=C2\SC(N3CCCCC3)=NC2=O)c2ccccc21 |  | 3.38 µM (active)
Cn1c(=O)c2sccc2n2c(CCC(=O)NCc3ccccc3Cl)nnc12 | -5.43% | 
COc1cc(Cl)ccc1Nc1ncc(C(=O)N2CCN(c3ccccc3OC)CC2)c2ccccc12 | -0.617% | 
CC(C)(C)C1CCc2c(sc3nc(SCC(N)=O)nc(N)c23)C1 (stereo not given) |  | 4.78 µM (active)
COC(=O)Cc1cc(=O)n(-c2nc3ccccc3s2)[nH]1 |  | 16.9 µM (active)
CCc1cc2c(-c3ccccc3)cc(=O)oc2c2c1OCN(Cc1ccc(C)cc1)C2 | -2.21% | 
O=C(NC(=S)Nc1ccc(NC(=O)c2cccs2)cc1)c1ccc([N+](=O)[O-])cc1 | 0.372% | 
O=C(Nc1ccc2oc(-c3ccc(O)c(Br)c3)nc2c1)c1cc2ccccc2o1 | 2.43% | 
Cc1c(CCC(=O)O)c(=O)oc2c(C)c(OCc3ccccc3Cl)ccc12 | -3.32% | 
Cc1c(Cl)cccc1NC(=O)C1CCCN(C(=O)c2cnn(-c3ccccc3)c2-n2cccc2)C1 (stereo not given) | -17.5% | 
CC(=O)c1c(C)oc2ccc(NS(=O)(=O)c3ccc(C(=O)O)cc3)cc12 | -0.624% | 
COC(=O)c1cnn(-c2ccc(C(=O)Nc3ccc(OC(F)(F)F)cc3)cc2)c1N | 2.78% | 
O=C(c1ccc(C(F)(F)F)cc1)N1CCC(c2nc(-c3ccc(S(=O)(=O)N4CCCC4)cc3)no2)CC1 | -8.47% | 
CCOC(=O)c1c(CC(C)C)csc1/N=C/C1=C(O)CCCC1=O | -0.466% | 
COc1ccc(CCCc2nnc(SCc3nc4ccccc4c(=O)[nH]3)n2C)cc1 | 2.77% | 
COc1ccccc1N1CCN(c2ccc(=O)n(CC(=O)NCc3ccc(OC(C)C)cc3)n2)CC1 | -8.85% | 
CC(=O)Nc1ccc(NC(=O)C2CCCN(S(=O)(=O)c3ccc4c(c3)CCCC(=O)N4)C2)cc1 (stereo not given) | 3.09% | 
CCCCSc1nc2ccccc2[nH]1 |  | 16.9 µM (active)
Cc1c(C(N)=O)sc2ncn(CCOc3ccccc3)c(=O)c12 | -2.28% | 
Cc1cccc(OCCSc2nc3ccc(NC(=O)COc4ccccc4C)cc3s2)c1 | -4.35% | 
CCS(=O)(=O)N1Cc2ccccc2CC1C(=O)Nc1ccc(OC)cc1OC (stereo not given) | 3.71% | 
COc1ccccc1OCC(=O)OCn1c(SC)nnc(C)c1=O | 2.06% | 
O=C(CSc1ncn[nH]1)NCc1ccc2c(c1)OCO2 | 1.02% | 
O=C(Nc1cccc(S(=O)(=O)Nc2ccc(Cl)cc2)c1)c1ccc2c(c1)OCCO2 |  | 16.9 µM (active)
CC(C)(C)OC(=O)N1CCC(c2c(C(=O)N3CCc4ccccc4C3)cnn2-c2ccc(F)cc2)CC1 | -7.72% | 
